{
  "source": "PubChem BioAssay (Tox21)",
  "note": "Results filed as inconclusive are left out. A call without a number means that no potency is given here. Active and inactive are the calls of the source. The call rests on the fitted dose curve; in most records, active means well fitted curve in the direction sought with a large enough effect in the repeat runs; inconclusive means weak or mixed curves; inactive means no such curve, though single readings can be large; an effect the other way counts as inactive or inconclusive. Potency means the concentration at half of the fitted maximal effect.",
  "data": [
    {"test": "qHTS assay to identify small molecule antagonists of the retinoic acid receptor (RAR) signaling pathway (AID 1159552; further: nearly all actives have a fitted effect of over 50% in size)", "conditions": "C3RL4 RARE luciferase reporter, retinol-stimulated, 6 h; series mostly up to 92.4 µM", "summary_of_the_method": "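Antagonism of retinol-induced RARE reporter activity was measured in C3RL4 cells. Exposure to compounds and 1 uM final retinol lasted 6 hr at 37 C, with luminescence as endpoint.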", "values": [
      {"compound": "COC1=C(OC)C(=O)C(CCCCCCCCCCO)=C(C)C1=O", "Potency": "inactive"},
      {"compound": "CCC(C)[O-].CCC(C)[O-].CCOC(=O)/C=C(/C)[O-].[Al+3]", "Potency": "inactive"},
      {"compound": "CN(C)[C@@H](CCOc1cccc2ccccc12)c1ccccc1", "Potency": "29800 nM (active)"},
      {"compound": "CCc1oc2ccccc2c1C(=O)c1cc(I)c(O)c(I)c1", "Potency": "inactive"}
    ]},
    {"test": "qHTS assay to identify small molecule agonists of the retinoic acid receptor (RAR) signaling pathway (AID 1159553)", "conditions": "C3RL4 RARE luciferase reporter, agonist, 6 h; activation: at 73.3 µM (top of the series) unless noted", "summary_of_the_method": "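6 hr compound exposure (DMSO vehicle) of overnight-plated C3RL4 RARE-luc cells at 37 C; luminescence quantified after 30 min RT with luciferase reagent.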", "values": [
      {"compound": "CCCC[P+](C)(CCCC)CCCC", "Potency": "inactive"},
      {"compound": "CC[N+](CC)(CC)CCOC(=O)C(C1CCCC1)C1CCCC1", "Potency": "inactive"},
      {"compound": "CC(CCc1ccccc1)NCC(O)c1ccc(O)c(C(N)=O)c1", "note": "(configuration not stated)", "Potency": "inactive"},
      {"compound": "COc1ccc(-c2coc3cc(O)ccc3c2=O)cc1", "Potency": "486 nM (active)"},
      {"compound": "CC(C)(C)CC(C)(C)c1ccc(Nc2ccc(C(C)(C)CC(C)(C)C)cc2)cc1", "activation": "-3.08% [at 8.36 µM] (inactive)"},
      {"compound": "CC(C)=CCC1=C(O)c2ccccc2C(=O)C1=O", "Potency": "inactive"},
      {"compound": "O=C(Oc1ccccc1)Oc1ccccc1", "Potency": "inactive"},
      {"compound": "Cc1ccc(-c2ccccc2)cc1", "Potency": "inactive"},
      {"compound": "CCCCNS(=O)(=O)c1ccc(C)cc1", "Potency": "inactive"},
      {"compound": "O=C(O)CCN(C1(C(=O)NO)CCCC1)S(=O)(=O)c1ccc(Oc2ccc(F)cc2)cc1", "Potency": "inactive"},
      {"compound": "COc1cc(/C=C/c2ccccc2)oc(=O)c1", "Potency": "564 nM (active)"},
      {"compound": "CN(C)Cc1cc(C(C)(C)C)c(O)c(C(C)(C)C)c1", "Potency": "inactive"},
      {"compound": "O=c1[nH]c(=O)n([C@H]2C[C@H](O)[C@@H](CO)O2)cc1F", "Potency": "inactive"},
      {"compound": "COC(=O)c1ccccc1OC", "Potency": "inactive"},
      {"compound": "CNC(=O)c1ccccc1Sc1ccc2c(/C=C/c3ccccn3)n[nH]c2c1", "Potency": "188 nM (active)"},
      {"compound": "COC1=C(OC)C(=O)C(CCCCCCCCCCO)=C(C)C1=O", "Potency": "inactive"},
      {"compound": "CCC(C)[O-].CCC(C)[O-].CCOC(=O)/C=C(/C)[O-].[Al+3]", "Potency": "inactive"},
      {"compound": "CCc1oc2ccccc2c1C(=O)c1cc(I)c(O)c(I)c1", "Potency": "inactive"}
    ]}
  ]
}
